Source: ChEMBL document CHEMBL3433997, “St. Jude Leishmania screening dataset” (2016)

Tests used:
Assay type in all cases: functional
[1] = biological target: Solute carrier family 2, facilitated glucose transporter member 1 (Homo sapiens) (UniProt P11166); experiment: ST_JUDE_LEISH: Cytotoxicity at 2uM final concentration against transgenic Leishmania Mexicana promastigotes LmGLUT1 that are glucose transport deficient and complemented with the human glucose transporter GLUT1. Activity is measured by DNA content using SYBR green in vitro
[2] = biological target: Hexose transporter 1 (Plasmodium falciparum) (UniProt O97467); experiment: ST_JUDE_LEISH: Cytotoxicity at 2uM final concentration against transgenic Leishmania Mexicana promastigotes LmPfHT that are glucose transport deficient and complemented with the Plasmodium falciparum hexose transporter. Activity is measured by DNA content using SYBR green in vitro
[3] = biological target: Glucose transporter (Leishmania mexicana) (UniProt O61059); experiment: ST_JUDE_LEISH: Cytotoxicity at 2uM final concentration against transgenic Leishmania Mexicana promastigotes LmGT2 that are glucose transport deficient and complemented with the L. Mexicana glucose transporter 2. Activity is measured by DNA content using SYBR green in vitro

Sequence of Solute carrier family 2, facilitated glucose transporter member 1 (Homo sapiens) (P11166 whole entry): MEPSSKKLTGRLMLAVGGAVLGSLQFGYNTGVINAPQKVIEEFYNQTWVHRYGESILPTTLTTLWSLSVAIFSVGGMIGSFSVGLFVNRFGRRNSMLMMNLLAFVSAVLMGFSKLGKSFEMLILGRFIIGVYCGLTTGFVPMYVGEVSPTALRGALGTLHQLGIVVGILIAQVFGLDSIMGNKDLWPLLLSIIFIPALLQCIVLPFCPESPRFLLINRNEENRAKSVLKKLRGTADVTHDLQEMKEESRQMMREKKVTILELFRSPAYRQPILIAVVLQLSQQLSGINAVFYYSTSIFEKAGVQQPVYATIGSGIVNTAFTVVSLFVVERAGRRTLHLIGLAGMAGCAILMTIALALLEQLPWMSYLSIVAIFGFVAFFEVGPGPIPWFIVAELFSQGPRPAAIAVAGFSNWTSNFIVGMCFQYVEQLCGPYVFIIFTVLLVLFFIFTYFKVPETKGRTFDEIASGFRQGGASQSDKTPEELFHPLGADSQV

## CCOC(=O)c1ccc(OCCCCCCOc2ccc(Br)cc2)cc1
[1]
  inhibition: 1.32%
[2]
  inhibition: 4.52%
[3]
  inhibition: -0.5%

## Oc1ccc(CCCNc2nc(NCc3ccccc3-c3ccccc3)nc(NC3CCNCC3)n2)cc1
[1]
  inhibition: -1.61%
[2]
  inhibition: -0.26%
[3]
  inhibition: -0.11%

## COc1ccc(OCCCON2C(=N)N=C(N)NC2(C)C)cc1
[1]
  inhibition: 5%
[2]
  inhibition: 1.09%
[3]
  inhibition: 1.17%

## COc1cc(Cc2cnc(N)nc2N)c2ccsc2c1OC
[1]
  inhibition: 4.16%
[2]
  inhibition: 3.31%
[3]
  inhibition: 1.58%
